From the supplement of paper PMC3334620
The full ranking holds about 33,000 sequences; the median of “E-score (-0.5 to 0.5)” is about -0.043, and the highest 2% start at about 0.37. The list comes from a sample in which the highest values are over-represented; it also holds similar and randomly drawn sequences.

Target: T1, Upc2 (UniProt Q12151)
T1 sequence: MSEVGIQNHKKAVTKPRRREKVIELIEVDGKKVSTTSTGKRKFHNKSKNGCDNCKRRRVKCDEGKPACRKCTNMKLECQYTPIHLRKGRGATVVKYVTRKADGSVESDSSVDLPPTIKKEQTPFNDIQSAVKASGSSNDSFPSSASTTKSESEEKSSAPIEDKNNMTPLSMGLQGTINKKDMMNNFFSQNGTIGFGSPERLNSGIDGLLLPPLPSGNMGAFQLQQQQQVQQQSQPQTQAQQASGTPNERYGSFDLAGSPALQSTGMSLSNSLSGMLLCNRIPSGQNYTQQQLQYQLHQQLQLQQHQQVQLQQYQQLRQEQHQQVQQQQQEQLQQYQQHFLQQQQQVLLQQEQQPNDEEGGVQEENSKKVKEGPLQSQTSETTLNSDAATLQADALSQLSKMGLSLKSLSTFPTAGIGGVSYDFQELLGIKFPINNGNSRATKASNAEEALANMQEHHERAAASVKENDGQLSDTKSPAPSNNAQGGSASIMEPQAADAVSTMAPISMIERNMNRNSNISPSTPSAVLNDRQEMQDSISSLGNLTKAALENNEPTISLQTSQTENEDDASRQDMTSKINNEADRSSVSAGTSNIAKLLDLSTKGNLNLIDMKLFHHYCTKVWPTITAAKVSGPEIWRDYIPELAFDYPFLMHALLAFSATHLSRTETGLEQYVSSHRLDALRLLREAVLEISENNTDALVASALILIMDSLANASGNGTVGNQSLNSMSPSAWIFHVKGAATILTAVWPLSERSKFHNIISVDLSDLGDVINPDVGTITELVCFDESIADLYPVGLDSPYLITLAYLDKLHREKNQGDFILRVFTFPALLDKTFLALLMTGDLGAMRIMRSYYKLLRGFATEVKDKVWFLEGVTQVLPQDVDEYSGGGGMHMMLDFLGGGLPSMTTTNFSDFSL
Test: PBM E-score (8-mer binding enrichment) (E-score (-0.5 to 0.5)); higher = stronger / more preferred TF binding
Conditions: protein concentration: 200 nM; construct: GST-full length
Procedure, shortened: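 GST-tagged yeast TFs (full-length or DNA-binding domain) were made by PURExpress in vitro transcription/translation and applied at about 100-200 nM to universal all-10-mer Agilent arrays. The arrays were made double-stranded by primer extension, on fresh or once-stripped slides. Bound protein was detected with fluorescent anti-GST, and scans were normalised with masliner. Each ungapped eight-base word, pooled with its reverse complement, received an E-score (modified Wilcoxon-Mann-Whitney statistic) from the Universal PBM Analysis Suite.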

| Sequence | PBM E-score |
| --- | --- |
| ATAGACAT | -0.151 |
| GTCGTAAC | 0.408 |
| GCTTACTA | -0.0799 |
| CCGTACGC | 0.308 |
| CTGAACGA | 0.472 |
| CACGACCA | -0.0648 |
| GGTGTGGA | 0.00988 |
| AATACGAA | 0.424 |
| GGCCATGA | -0.134 |
| GAAATATA | 0.127 |
| AGAATAGC | -0.229 |
| GAACGAGC | 0.465 |
| ACTAAACA | -0.109 |
| GTGAACGA | 0.453 |
| CGGTTACA | 0.156 |
| AAAGAAGG | -0.138 |
| GAGGTCGC | -0.042 |
| AACGATCC | 0.345 |
| AGTACCAG | -0.134 |
| ATTTAACG | 0.387 |
| ACTCTACT | 0.0626 |
| AACGTTCC | 0.152 |
| ATTTTCCG | 0.139 |
| AACCGTAC | 0.311 |
| CCGAGATC | 0.018 |

| Sequence | PBM E-score |
| --- | --- |
| CTCGCTTA | 0.423 |
| GCAGTTAA | 0.0277 |
| AAACGGGG | 0.398 |
| ATCGACTG | 0.0556 |
| CAGTTTCA | -0.223 |
| ATACGTAC | 0.339 |
| AAAGCATG | -0.169 |
| CATACCAG | -0.0446 |
| GGTTGCTA | -0.126 |
| AGGTGAAT | -0.0674 |
| AGTATAAC | 0.172 |
| CTGTACTC | 0.00852 |
| GGCTCGGA | 0.0556 |
| CGTTTAAG | 0.468 |
| AGCGTACA | 0.301 |
| CAGGAACG | 0.396 |
| GGCTAACC | -0.0479 |
| AGTTTAAG | 0.0878 |
| CCCTCTCC | -0.339 |
| CTCGAGCC | 0.135 |
| CTCGCTCC | 0.313 |
| AGCTGAGA | -0.232 |
| CATAAACC | -0.075 |
| CTCCACCC | -0.189 |
| ATCGTAAT | 0.287 |

| Sequence | PBM E-score |
| --- | --- |
| ATAAAAAG | 0.0686 |
| CGCCGTAC | 0.408 |
| GGACGACC | -0.212 |
| ACATAACG | 0.116 |
| CCTCGTCA | 0.108 |
| AACGACCT | 0.386 |
| GCGTATAA | 0.444 |
| ATCGTAGC | 0.356 |
| CTTCGTTA | 0.345 |
| ATCTACGA | 0.313 |
| GTAAACTA | 0.172 |
| CCTAGTGC | -0.199 |
| CCTACGAG | 0.341 |
| CGGATACA | 0.201 |
| GATACAAA | 0.106 |
| AACGGAAA | 0.216 |
| AGTATATG | 0.0175 |
| CACATAGG | -0.207 |
| AGACGAAT | 0.0524 |
| AGAGTGGG | 0.0465 |
| CGAGAGAA | 0.113 |
| CCACGTTA | 0.136 |
| AGTTCCGC | 0.0626 |
| GAACCATA | -0.072 |
| AACAATCA | -0.0313 |

| Sequence | PBM E-score |
| --- | --- |
| GGTATAGA | 0.111 |
| ACCTGGGA | -0.245 |
| CCGTACCA | 0.368 |
| CAACCTCA | -0.0655 |
| ACTGAGAT | -0.184 |
| GTTCGTCA | -0.0278 |
| ATCGTACA | 0.468 |
| TCTCGTAA | 0.434 |
| ACGACGAA | 0.375 |
| TCGAGCCA | -0.0555 |
| GCATACGA | 0.47 |
| GGTAAAAC | 0.0926 |
| AAATAGAA | -0.0216 |
| CGCCGCTC | -0.0776 |
| ACGAGTTC | 0.342 |
| TCCCTCGA | -0.0965 |
| ATACGGCA | 0.422 |
| CCCATACG | 0.407 |
| CCCGTATA | 0.479 |
| AGAGGCCT | -0.0685 |
| GGGTCGAA | 0.0267 |
| CCACGATA | -0.0526 |
| GCTCCACC | -0.0776 |
| CACGAGTC | 0.00415 |
| TGAAATCA | -0.103 |

| Sequence | PBM E-score |
| --- | --- |
| GAACGGCA | 0.27 |
| TGTTAGAA | -0.177 |
| AGTACGTA | 0.27 |
| AGAACGTC | -0.066 |
| CAGAACGA | 0.399 |
| AGGCGTGC | -0.0583 |
| ACTACGAT | 0.16 |
| TGTAGGAA | -0.0273 |
| ATTTCGTG | 0.0688 |
| CAGTACAA | -0.0317 |
| GCGTAACA | 0.118 |
| AAGAACGA | 0.408 |
| ATTGAACA | -0.0652 |
| CAGAACGC | -0.0286 |
| ACGAGAGA | 0.343 |
| AAATACTC | -0.0601 |
| CAACCTCG | 0.196 |
| ACGAGGAG | 0.306 |
| CCATGCCG | -0.135 |
| CTGCTCAC | 0.00302 |
| AAATCTCC | -0.271 |
| GGGTGCAC | -0.128 |
| AATACCGC | -0.131 |
| ACCCGTAC | 0.354 |
| GCGAGTTA | 0.116 |

| Sequence | PBM E-score |
| --- | --- |
| CGCGTAGA | 0.165 |
| CCCGTAGA | -0.00639 |
| CCATACGC | 0.322 |
| CGTATATA | 0.458 |
| AGTTAAAG | 0.0271 |
| TAACGTCA | 0.0914 |
| GTTTCACA | 0.00208 |
| AAAATCTG | -0.0273 |
| GCTTCGGA | 0.102 |
| AGCGATAA | 0.0894 |
| AGGAACGA | 0.449 |
| ATTCGTTC | 0.428 |
| GACGACTC | -0.052 |
| ATATACGA | 0.492 |
| ATCATACA | 0.0941 |
| GCATCGGA | -0.0207 |
| GAGGTAGA | -0.0305 |
| CGAGATGA | 0.233 |
| GACGAACC | 0.0416 |
| TCATGAAA | 0.0303 |
| CTTTAAAG | -0.114 |
| GTCGCTGA | -0.0513 |
| GAATACTA | 0.104 |
| CCGTCGTC | 0.0861 |
| GGAAACAA | -0.0508 |

| Sequence | PBM E-score |
| --- | --- |
| CACGAGGA | 0.0675 |
| TACGACCA | 0.45 |
| ATATCTAC | 0.0208 |
| CACCCTTC | -0.0111 |
| CCATCAAG | -0.12 |
| ATCGAGGA | 0.0976 |
| ATGAACGG | 0.261 |
| GTTCTCTA | 0.102 |
| GGATACGA | 0.463 |
| CGTTAACA | 0.274 |
| CCGTTTAC | 0.451 |
| ACAAACGA | 0.466 |
| CGGTCGTC | 0.0119 |
| CGTTAACG | 0.422 |
| AAATCGTA | 0.383 |
| AGACGAGA | 0.184 |
| GCGTACGA | 0.448 |
| ACACGGTC | -0.099 |
| ACGTAAAC | 0.345 |
| CGTTTGCC | 0.323 |
| CGGGGGGC | 0.063 |
| ATTTATAA | 0.0439 |
| AACGTTCG | 0.212 |
